Source: PubChem BioAssay
Shown are actives, neighbours in structure and some others; about 11% of the full set was active somewhere.
Luciferase inh = inhibitors of firefly (Photinus pyralis) luciferase; P08659; purified P. pyralis luciferase, luminescence, biochemical; Potency, µM (highest dose often 115 µM), hits mostly inhibitors; hit rate 2.5% among 76,000; active = well fitted curve in the direction sought with a large enough effect; inconclusive = small, poorly fitted or top-dose-only effect, or another doubt; inactive = no such curve, though single readings can be large; an effect the other way counts as inactive or inconclusive; note: % is set by controls: 0 for no effect and ±100 for the full control effect; nearly all actives have a fitted effect of over 65% in size
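Purified P. pyralis luciferase (10nM final) in 50mM Tris acetate pH 7.5, 10mM Mg acetate, 0.01% Tween-20, 0.05% BSA with 10uM D-luciferin and 10uM ATP. Compounds titrated qHTS. Luminescence imaged on CCD.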
3T3 cytotox = cytotoxic compounds in NIH 3T3 cells; NIH 3T3 viability, CellTiter-Glo ATP luminescence, 48-72 h; Potency, µM (titrated, usually from 96.7 µM), inactives show at the highest dose activity change, negative = cytotoxicity, most hits filed as inhibitors; hit rate 4.3% among 94,000; active = well fitted curve in the direction sought with a large enough effect; inconclusive = small, poorly fitted or top-dose-only effect, or another doubt; inactive = no such curve, though single readings can be large; an effect the other way counts as inactive or inconclusive; note: % is set by controls: 0 for no effect and ±100 for the full control effect; nearly all actives have a fitted effect of over 55% in size
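Cytotoxicity is measured as loss of cellular ATP: NIH 3T3 cells (400/well) are exposed to compound for 48 or 72 hr at 37 °C, then CellTiter-Glo luminescence is imaged after 10 min at room temperature.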
hNpr1 antagonist = blocks ANP-stimulated signaling of human Npr1 receptor. P16066. HEK293 hNpr1 GloSensor cGMP, ANP-stimulated luminescence. Potency, µM (doses to about 46.3 µM), for the others: at the highest dose activity change, negative = inhibition, actives largely listed as inhibitors. hit rate 1.6% among 76,000. AID 1347048; note: % is set by controls: 0 for no effect and ±100 for the full control effect; nearly all actives have a fitted effect of over 60% in size
Target sequence (P16066 whole entry, looked up): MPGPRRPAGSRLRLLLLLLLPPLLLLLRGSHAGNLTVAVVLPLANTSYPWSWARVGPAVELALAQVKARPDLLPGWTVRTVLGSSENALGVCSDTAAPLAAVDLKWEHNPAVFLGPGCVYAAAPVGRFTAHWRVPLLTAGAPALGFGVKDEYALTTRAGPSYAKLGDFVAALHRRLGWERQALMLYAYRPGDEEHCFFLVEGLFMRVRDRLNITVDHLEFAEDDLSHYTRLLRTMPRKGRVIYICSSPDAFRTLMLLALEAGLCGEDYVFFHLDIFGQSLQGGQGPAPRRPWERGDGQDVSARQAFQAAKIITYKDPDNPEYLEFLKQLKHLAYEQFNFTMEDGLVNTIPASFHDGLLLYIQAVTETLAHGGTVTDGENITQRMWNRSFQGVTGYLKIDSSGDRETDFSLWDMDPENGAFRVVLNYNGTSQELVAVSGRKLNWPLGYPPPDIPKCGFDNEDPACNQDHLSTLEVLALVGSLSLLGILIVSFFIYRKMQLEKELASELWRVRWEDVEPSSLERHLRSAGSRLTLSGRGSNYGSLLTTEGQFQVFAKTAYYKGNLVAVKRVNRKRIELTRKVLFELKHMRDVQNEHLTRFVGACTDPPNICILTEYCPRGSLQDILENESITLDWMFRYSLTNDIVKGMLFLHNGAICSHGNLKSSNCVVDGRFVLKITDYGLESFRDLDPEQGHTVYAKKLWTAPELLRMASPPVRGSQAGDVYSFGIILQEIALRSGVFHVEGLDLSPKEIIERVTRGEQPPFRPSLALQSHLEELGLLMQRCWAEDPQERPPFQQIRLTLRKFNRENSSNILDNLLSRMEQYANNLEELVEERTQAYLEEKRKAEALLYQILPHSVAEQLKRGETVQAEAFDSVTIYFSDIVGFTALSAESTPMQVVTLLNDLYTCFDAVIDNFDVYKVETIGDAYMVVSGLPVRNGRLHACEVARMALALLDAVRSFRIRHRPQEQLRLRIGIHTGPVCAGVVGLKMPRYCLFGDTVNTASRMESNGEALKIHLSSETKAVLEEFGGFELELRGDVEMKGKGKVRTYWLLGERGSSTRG
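HEK293 cells stably expressing human Npr1 and cGMP GloSensor pGS-40F, loaded 2 h with 2% GloSensor reagent, given compound 30 min at room temperature. Luminescence read before and 20 min after 0.1 nM hNppA.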
HEK293 tox = HEK 293 cell cytotoxicity; Potency, µM (series often up to 115 µM), for inactives: at the highest dose activity change, negative = cytotoxicity, usual class: inhibitors; HEK 293 viability, ATP luminescence (CellTiter-Glo), 48-72 h; hit rate 6.6% among 94,000; active = well fitted curve in the direction sought with a large enough effect; inconclusive = small, poorly fitted or top-dose-only effect, or another doubt; inactive = no such curve, though single readings can be large; an effect the other way counts as inactive or inconclusive; note: % is set by controls: 0 for no effect and ±100 for the full control effect; nearly all actives have a fitted effect of over 60% in size
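HEK 293 cells seeded at 250 cells/well were exposed to compound for 48 or 72 hr at 37 degree Celsius. Viability taken as ATP content by CellTiter-Glo luminescence.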
NPR1 antag cnf = hNpr1 antagonism, confirmation assay. shares compounds with hNpr1 antagonist. HEK293 hNpr1 cGMP GloSensor luminescence, ANP-stimulated. Potency, µM (highest dose often 57.6 µM), for the others: at the highest dose activity change, negative = inhibition, most hits filed as inhibitors. hit rate 76% among 1,400. AID 1347044; note: nearly all actives have a fitted effect of over 70% in size
NPR2 antag = hNpr2 antagonism, selectivity versus Npr1 | shares compounds with hNpr1 antagonist | hit rate 67% among 1,400 | HEK293 hNpr2 GloSensor cGMP luminescence, CNP-stimulated | Potency, µM (highest dose often 57.6 µM), inactives show top-dose activity change, negative = inhibition, most hits filed as inhibitors; note: nearly all actives have a fitted effect of over 70% in size
FLuc counter = FLuc enzyme inhibition, Npr1 counter-screen | hit rate 0.7% among 1,400 | shares compounds with hNpr1 antagonist | Potency, µM (doses to about 57.6 µM), without a hit: at the top dose activity change, negative = inhibition, most hits filed as inhibitors | purified FLuc enzyme, luminescence, Km substrate; active = well fitted curve in the direction sought with a large enough effect; inconclusive = small, poorly fitted or top-dose-only effect, or another doubt; inactive = no such curve, though single readings can be large; an effect the other way counts as inactive or inconclusive; note: 0% is about no effect
GloSensor cGMP = counter-screen for Npr1 antagonists: GloSensor control cell line | Potency, µM (top dose mostly 57.6 µM), inactives show top-dose activity change, negative = inhibition, hits mostly inhibitors | shares compounds with hNpr1 antagonist | AID 1347051 | HEK293 GloSensor cGMP, SNP-stimulated, luminescence | hit rate 69% among 1,400; note: % is set by controls: 0 for no effect and ±100 for the full control effect; nearly all actives have a fitted effect of over 70% in size
* marks the source's active call; other numbers are inactive results; i = inactive; u = inconclusive; x = no result shown; [ ] = dose if it differs, or a comment. Unless noted, calls come from the whole dose curve. Potency is the fitted concentration of half-maximal effect.

SMILES	Luciferase inh	3T3 cytotox	hNpr1 antagonist	HEK293 tox	NPR1 antag cnf	NPR2 antag	FLuc counter	GloSensor cGMP
Cc1csc(NC(=O)C2CC(=O)N(c3n[nH]c4cccc(F)c34)C2)n1 (stereo unspecified)	i	-20%	4%	u	x	x	x	x
O=C1NCc2ccccc2CC12CCCN(CC1CC=CCC1)C2 (stereo unspecified)	x	i	x	-3%	-21%	-14%	1%	6%
O=C(O)CC1(CC(=O)N2CCN3C(=O)N(Cc4ccccc4)C(=O)[C@H]3C2)CCCC1	i	-19%[174 µM]	2%[70.6 µM]	-15%[172 µM]	x	x	x	x
N#Cc1ccc(CN2CCc3nc(C(=O)Nc4cccc(C(F)(F)F)c4)oc3CC2)cc1	i	u	14µM*	u	17µM*	19µM*	-8%	11µM*
O=C(c1cccnc1)N1CCCN(c2ccc3nnc(-c4ccccc4)n3n2)CC1	x	-27%	x	-24%	x	x	x	x
COCCN1C(=O)c2ccccc2C(C(=O)Nc2cc(Cl)ccc2OC)C12CCCC2 (stereo unspecified)	i	-22%	u	u	14µM*	8.6µM*	5%	11%
COc1cc(CNC(=O)C23CCC=C2N(C2CCCC2)C(=O)CC3)cc(OC)c1 (stereo unspecified)	x	-27%	x	-26%	x	x	x	x
Cc1nnc2ccc(N3CCCC(N[S+](=O)([O-])c4ccccc4)C3)nn12 (stereo unspecified)	x	-13%	x	i	x	x	x	x
O=C(c1cccc(F)c1)N1CC(Oc2ccc(-c3noc(C4CCOCC4)n3)cc2)C1	i	u	6.3µM*	u	4.3µM*	5.4µM*	-6%	3.4µM*
O=C(C1CCOCC1)N1CCC(Oc2ccccc2-c2nc(C3CC3)no2)C1 (stereo unspecified)	x	-21%	x	u	x	x	x	x
O=C(NC1CCN(C(=O)c2ccc(-c3cncnc3)cc2)CC1)c1cccc(Cl)c1	x	-23%	x	-16%	x	x	x	x
COc1ccc(Cl)cc1NC(=O)Cn1cccc1-c1nc(-c2ccccc2)no1	i	-18%	1%	u	x	x	x	x
Cc1ncc2n1C(=O)N(C1CCN(Cc3ccc(N(C)C)cc3)CC1)C2	i	-27%	0%	u	x	x	x	x
CC(C)N1C(=O)CO[C@H]2CCN(Cc3ccccc3Cl)CC[C@@H]21	i	u	2.8µM*	u	7.9µM*	11µM*	3%[86.2 µM]	6.3µM*
O=C(CCC1CCN(c2cc(NC3CC3)ncn2)CC1)N1CCN(c2ccccc2F)CC1	i	u	13µM*	u	24µM*	22µM*	-23%	24µM*
COc1cccc(C(=O)N2CCCN(c3ccc4nnc(-c5ccccc5)n4n3)CC2)c1	x	u	x	-25%	x	x	x	x
Cc1csc(NC(=O)c2cnc3c(c2)N(C(=O)Cc2ccc(C(C)C)cc2)CCC3)n1	i	u	22µM*	35µM*	31µM*	35µM*	-13%[86.2 µM]	28µM*
Cc1csc(NC(=O)C2CC(=O)N(c3n[nH]c4ccccc34)C2)n1 (stereo unspecified)	i	-11%	-1%	-19%	x	x	x	x
c1csc(-c2ccnc(N[C@H]3CO[C@H]4[C@@H]3OC[C@@H]4NCC3CCCCC3)n2)c1	i	32µM*	7.9µM*	u	11µM*	18µM*	1%[86.2 µM]	9.9µM*
CC1=NS(=O)(=O)N(C)C=C1C(=O)OCc1nc(-c2cccc(C)c2)no1	i	u	11µM*	u	15µM*	14µM*	-1%	14µM*
CC(C)NC(=O)N1CC(Oc2cccc(-c3nc(-c4ccccc4)no3)c2)C1	i	u	-7%	u	x	x	x	x
COCCC1(NC(=O)NCc2ccc(C)cc2)CCN(S(C)(=O)=O)CC1	x	-11%	x	-3%	x	x	x	x
CCOCCNC(=O)CNC(=O)c1cccc(-c2cc(F)ccc2OC)c1	x	-12%	x	-20%	x	x	x	x
Cn1c(CNC(=O)c2ccc3nccn3c2)nc2cc(C(F)(F)F)ccc21	i	u	11µM*	u	22µM*	19µM*	-10%	27µM*
Cc1ccnn1CC(=O)N1CCOc2c(O)cc(-c3cccc(Cl)c3)cc2C1	i	u	-28%	u	x	x	x	x
SMILES	Luciferase inh	3T3 cytotox	hNpr1 antagonist	HEK293 tox	NPR1 antag cnf	NPR2 antag	FLuc counter	GloSensor cGMP
COc1ccc(-c2cc(C[C@@H]3CC[C@H](O)[C@@H](CNC(=O)C(C)(C)C)O3)no2)cc1	i	-26%[138 µM]	2%[70.6 µM]	-28%[172 µM]	x	x	x	x
CCCCCCN(CCC(=O)NCCc1ccccc1)C(=O)c1cc(C)oc1C	i	u	16µM*	8.9µM*	u	u	-21%	u
COc1ccc([S+](=O)([O-])N2CCC3(CC2)OCCN(CC2CC2)C3=O)cc1	i	u	u	u	31µM*	u	-1%[86.2 µM]	31µM*
O=C(COc1ccc(F)cc1)N1CCC(Oc2ccc(-c3noc(C4CC4)n3)cc2)C1 (stereo unspecified)	i	u	11µM*	u	u	u	-2%	31µM*
COc1ccc(CN2CCCn3nc(C)c(-c4ccccc4Oc4ccccc4)c32)cc1O	i	11µM*	2.5µM*	20µM*	22µM*	22µM*	3%	4.8µM*
O=c1[nH]c2ccccc2n1C1CCN(c2nccc(-c3cccnc3)n2)CC1	i	32µM*	11µM*	14µM*	22µM*	24µM*	1%	19µM*
COCCCNC(=O)c1nc2nc(-c3ccccc3)c(Cl)cc2n1C	i	u	-6%[70.6 µM]	u	x	x	x	x
CC(C)c1noc(CC2CCN(C(=O)c3ccc(C(C)(C)C)cc3)CC2)n1	i	-27%	-4%	u	x	x	x	x
Cc1nc2c(c(-c3ccc(O)cc3)n1)CN(Cc1ccccc1OC(F)(F)F)CC2	i	u	-6%	u	x	x	x	x
COc1ccc(Nc2ccnc(N3CCC(NC(C)=O)CC3)n2)cc1	x	-20%	x	-9%	x	x	x	x
